# According to ChEMBL document CHEMBL3988442, “University of Dundee, Small-Polar-MMV Screening Library” (2021):
# Hit rate of the full screen: of about 48,000 compounds, about 13,000 (27%) showed an effect of 50% or more. The list shows a part of the results.
# Tested on: Wolbachia pipientis
# Assay: Anti-Wolbachia Cell-Based Screen
# Format: functional
# Parameters: scale not given: in the data most compounds retested in dose-response had high values
# Conditions: 5 µM
row,Structure (SMILES),Percent Effect
1,COc1cccc(-c2n[nH]c3c2CN(C(=O)c2cccc(=O)[nH]2)CC3)c1,-3.168%
2,COc1ccccc1OCc1cc(C(=O)N2C[C@H](O)[C@@H](N(C)C)C2)n[nH]1,14.49%
3,CCOCCN1CCN(CCC(=O)N2CCCCC2)CC1,-4.912%
4,CCN(Cc1cc(Cl)c(O)c(OC)c1)Cc1nc(COC)no1,-9.296%
5,O=C(c1ccnnc1)N1C[C@H](Oc2cccnc2)[C@H]2OCCC[C@H]21,-6.406%
6,O=c1[nH]c(N2CCOCC2)nc2c1CN(Cc1cccnc1)CC2,111.6%
7,CC1NC(=O)COC12CCN(C(=O)Cc1ccsc1)CC2 (centres undefined),-21.8%
8,CN(C)CCN(C)C[C@@H]1CN(Cc2cccc(O)c2)C[C@@H]1CO,-1.662%
9,CCOc1cccc(C2CC(=O)NCc3nc(N(C)C)sc32)c1 (centres undefined),5.085%
10,C/C=C(\C)CN1C[C@H](NC(=O)CN2CCCC2=O)[C@@H](c2ccc(C)o2)C1,97.75%
11,COc1cccc(-c2n[nH]c3c2CN(C(=O)c2oc(C)cc2C)CC3)c1,3.438%
12,Cc1ccc(Oc2cc(CN)ccn2)cc1C.Cl,95.86%
13,O=C(N[C@H]1CCCC[C@@H]1O)c1ccc(-c2nc3ccccc3[nH]2)cc1,104%
14,Cc1cccc(C(=O)N2CCCCC2c2[nH]ncc2S(C)(=O)=O)c1 (centres undefined),98.38%
15,Cn1ccnc1-c1noc(NCc2ccc(Br)cc2)n1,0.2508%
16,COc1ccc(C[C@H]2CN(c3nnc(C)s3)CC[C@@H]2OC)cc1.O=C(O)C(F)(F)F,83.05%
17,Cc1ccc2c(ccn2CCC(=O)NC[C@@H]2CCCN3CCCC[C@H]23)c1,-8.382%
18,Cc1nc(C(C)(C)NCc2nnc(C(C)C)o2)sc1C,-6.227%
19,Cc1cc(C(=O)N[C@H]2CN(CCC(N)=O)C[C@@H]2C2CC2)sc1C,6.856%
20,CC[C@@]1(O)CCN(C(=O)c2ccc(-n3cnnc3)cc2)C[C@H]1O,5.833%
21,CC(C)NC(=O)CN(C)CC(=O)/N=c1/cc[nH]n1C(C)C1CC1 (centres undefined),-11.27%
22,Fc1ccc(CN2CCC3(CC2)CCN(Cc2nccs2)CC3)cc1.O=C(O)C(F)(F)F.O=C(O)C(F)(F)F,3.556%

row,Structure (SMILES),Percent Effect
1,Cc1nc(CN2CCCC(N(C)Cc3nnc(C4CC4)o3)C2)no1 (centres undefined),6.77%
2,CN1CCN(C2CCN(c3ccnc(-c4ccccc4)n3)CC2)C1=O,9.74%
3,CNc1nc(C(=O)N2CCCC(CO)(CCCOC)C2)cs1 (centres undefined),-13.19%
4,Cc1[nH]c2ccccc2c1CCNC(=O)N1CCC2(C1)OCCO2,5.663%
5,COC(=O)N1CCCC(C(=O)Nc2ccccc2CN2CCCC2)C1 (centres undefined),22.7%
6,Cc1csc(C2CCCCN2C(=O)CN(C)C2CC2)n1 (centres undefined),3.375%
7,CS(=O)(=O)CC1CCCN(C(=O)Cn2cccc(C(F)(F)F)c2=O)C1 (centres undefined),2.203%
8,COc1ccc(CN(Cc2cncn2C)CC2CCCO2)cc1.O=C(O)CC(O)(CC(=O)O)C(=O)O (centres undefined),108.8%
9,CS(=O)(=O)N1CCC(c2nnc(CN3CCCC3)n2C2CC2)CC1,-12.66%
10,CC(C)c1noc(CS(=O)(=O)CC(=O)NCc2cccs2)n1,-1.009%
11,COCCCN(CCOC)Cc1nc2c(cnn2C)c(=O)[nH]1,93.22%
12,CC(C)N1CCCC(C(=O)NC(C)(C)c2nnc(N)s2)C1 (centres undefined),-13.81%
13,CN(C)C(CNC(=O)c1nc(N2CCCC2)ncc1Cl)c1ccco1 (centres undefined),2.501%
14,Cc1cnn(CCC(=O)N2CCCN(c3cccnn3)CC2)c1,7.961%
15,Cc1ccc(CN2CCC3(CCCN3S(C)(=O)=O)CC2)s1.O=C(O)C(F)(F)F,-3.179%
16,COCCNC(=O)CCc1c(C)nn(-c2nc(C)c(C)c(=O)[nH]2)c1C,-2.178%
17,Cc1ccn(-c2ccc(N3CCCN(Cc4ccccc4)CC3)nn2)n1,1.996%
18,O=C1COc2ccc(S(=O)(=O)NCc3ccccc3)c3c2N1CCC3,-7.83%
19,CN(Cc1ccco1)C1CCC12CCN(C(=O)N1CCCC1)CC2.O=C(O)C(F)(F)F (centres undefined),-11.51%
20,O=C(c1ccc(=O)[nH]c1)N1C[C@@H]2CC[C@H](C1)N(Cc1ccccc1)C2,87.59%
21,Cc1ccccc1C(=O)N1CC[C@H](O)[C@@H](N2CCOCC2)CC1,126.5%
22,CN(C)c1ncc(C(=O)N2C[C@H]3C[C@H](Oc4ccccc4)C[C@H]3C2)cn1,125.1%

row,Structure (SMILES),Percent Effect
1,c1ccc(COC[C@]23COC[C@H]2CN(c2ncccn2)C3)nc1,107.1%
2,CN(Cc1ccccc1)CC(C)(C)NC(=O)c1cnccn1,4.118%
3,CCC(CO)N(Cc1ccco1)Cc1c(C)nn(C)c1Cl (centres undefined),113.8%
4,NC(=O)c1ccc(N2CCCCC2)c(NC(=O)c2cc(Br)ccc2Cl)c1,10.69%
5,COc1cc(C)c(C(C)NC(=O)c2cccnc2N(C)C)cc1OC (centres undefined),0.4558%
6,COCCN1CCC2(CC1)COc1ccccc1S(=O)(=O)N(C)C2,110%
7,OC1(CN2CCCC2)COCCN(c2ncnc3[nH]ccc23)C1 (centres undefined),7.822%
8,Cn1cc(CN2CCN(Cc3nccn3C)CC2)cn1,-17.17%
9,COc1ccnc(N2CCN(C(=O)c3cc(C4CC4)[nH]n3)CC2)n1,-20.97%
10,O=C(CC1CCN(CCc2ccccc2)CC1)NC1CCOCC1,134.1%
11,O=c1cc(CN2C[C@H]3CC[C@@H]2CN(Cc2ccccc2)C3)[nH]c(=O)[nH]1,2.734%
12,COc1ccc(CN2C[C@@H]3COC[C@]3(COc3cccnc3)C2)cc1.O=C(O)C(F)(F)F.O=C(O)C(F)(F)F,13.03%
13,CN1CCC(N2CCOC[C@H]2c2nc(-c3ccncc3)c[nH]2)CC1,-3.647%
14,CC(C)(C)OCCN(Cc1cccc(O)c1)C1CCC(O)CC1 (centres undefined),-0.1894%
15,COc1ccccc1N1CCN(c2nc(N)nc3[nH]cnc23)CC1,106.2%
16,CS(=O)(=O)NCc1cccc(COC2CCCCC2)c1,112.9%
17,CCOc1ccc(C(=O)N(C)C)cc1NC(=O)c1ccsc1,9.824%
18,COC(=O)C(c1ccccc1)N(C)C(=O)c1ccnc(C)n1 (centres undefined),100.7%
19,CC(C)(N)C(=O)N1CCC(c2nccnc2Oc2cccc(F)c2)CC1,92.95%
20,Cc1nn(C(C)C)c(C)c1S(=O)(=O)Nc1ccc(C(=O)O)c(Cl)c1,2.82%
21,Cc1cccc(CNC2(CCO)CCOCC2)c1C,-7.231%
22,O=C(c1cccc(S(=O)(=O)NCCCc2ncc[nH]2)c1)N1CCOCC1,-4.417%

row,Structure (SMILES),Percent Effect
1,O=C(Cc1csc(N2CCNC2=O)n1)NCC1(c2ccccc2)CC1,8.123%
2,OCc1ccc(CN2CCC(n3cc(C4CCCCC4)nn3)CC2)o1,0.3058%
3,CN(Cc1ccccc1)C(=O)CCN1C[C@H](C2CC2)[C@@H](N(C)C)C1,117.2%
4,Cc1ccc(C(=O)NCCCN(C(C)C)S(C)(=O)=O)c(=O)[nH]1,16.76%
5,Cc1ccc(Cc2sc(NC(=O)C(C)S(C)(=O)=O)nc2C)cc1 (centres undefined),-9.615%
6,Cc1cc(C2CCCN2c2ncc(C(N)=O)cc2Cl)no1 (centres undefined),-5.991%
7,CCC(=O)NCC(c1ccc(SC)cc1)N1CCc2sccc2C1 (centres undefined),101.9%
8,Cn1cnnc1CC1CCN(Cc2c(Cl)cncc2Cl)CC1,-0.137%
9,CCCNC(=O)CN(C)C1CCN(c2ccc(Cl)cc2)CC1,-1.782%
10,C[C@H]1CN(CC2CCOCC2)C[C@@]12CCN(Cc1cccnc1)C2=O.O=C(O)C(F)(F)F.O=C(O)C(F)(F)F,107.6%
11,OCCn1cc(CN2CCN(CCOCC(F)(F)F)CC2)cn1,2.281%
12,CCn1cnnc1CNC(=O)N1CCN(c2ccccc2O)CC1,92.65%
13,Cc1nc(Cn2c3c(ccc2=O)CC(NC(C)C)CC3)cs1.O=C(O)C(F)(F)F.O=C(O)C(F)(F)F (centres undefined),95.6%
14,Cc1cc(C)c(OCC(=O)NS(=O)(=O)c2cccnc2)c(C)c1,-6.374%
15,Cn1cc(-c2nc(C3CCN(S(C)(=O)=O)CC3)cc3c2ncn3C)cn1,6.413%
16,CC(C)(C)CC(=O)N1CSCC1C(=O)NC1=NCCS1 (centres undefined),6.289%
17,COCCN(Cc1ccoc1)C(=O)c1c(F)cccc1F,126.9%
18,O=C(NCc1nc(C2CC2)no1)N1CCOC(c2ccccc2F)C1 (centres undefined),3.199%
19,Cc1ccc(CN2CCC3(CC2)C(=O)N(CCO)CCN3C)o1.O=C(O)C(F)(F)F.O=C(O)C(F)(F)F,5.189%
20,COc1ncccc1NC(=O)c1[nH]nc(C(C)C)c1Br,15.14%
21,CS(=O)(=O)CCC(=O)N(CCc1cccc(F)c1)C1CC1,102.1%
22,CCn1cnnc1CNC(=O)N1CCN(c2nc(C)c(C)s2)CC1,1.256%

row,Structure (SMILES),Percent Effect
1,O=C(NCc1ccc(CN2CCCC2)cc1)NC1(CO)CCCC1,-3.44%
2,CCCc1cnc(C)nc1NCCc1nc(C)cc(=O)[nH]1,11.65%
3,CCc1cc(N[C@H](C(N)=O)C(C)C)n2nc(C)c(C)c2n1,-4.879%
4,Cc1cnn(CC2CN(Cc3nnc(-c4ccccc4)o3)CCO2)c1 (centres undefined),113.1%
5,CC(O)CN1CCC(CNCc2ccc(S(C)(=O)=O)cc2)CC1 (centres undefined),-7.013%
6,O=c1[nH]c(NCc2cccc(OC(F)F)c2)nc2c1CCNC2,-5.963%
7,O=C(Cn1nc(-c2cccs2)ccc1=O)N1CCCCCC1,16.15%
8,CN(Cc1ccco1)C1COC2(CCN(Cc3nccs3)CC2)C1.O=C(O)C(F)(F)F.O=C(O)C(F)(F)F (centres undefined),98.22%
9,Cc1ccc(NC(=O)CSCc2cccnc2)nc1,4.357%
10,CC1CCN(c2ccc3c(-c4ncc(C(=O)O)s4)noc3c2)CC1,-16.58%
11,O=C(C1CCCOC1)N1CCc2ccc(F)cc21 (centres undefined),-7.553%
12,CC(C)c1cc(N[C@@H](CO)C(N)=O)n2nccc2n1,27.01%
13,CCn1c(CN(C)C)nnc1C1CCN(c2ccnc(C)c2)CC1,-12.28%
14,Cn1cc(NC(=O)N2CCC(CN3CCCC3)CC2)ccc1=O,-5.518%
15,Cc1nn(C)c2nc(N3CCCC3c3nccs3)sc12 (centres undefined),105.7%
16,CC(C)c1nccn1-c1cccc(C2CCCN(S(=O)(=O)N(C)C)C2)n1 (centres undefined),123.6%
17,COC(=O)CCN1CCCC1c1ccccc1Cl (centres undefined),-1.683%
18,CNS(=O)(=O)c1cccc(CNC(=O)NCC2CCOC2)c1 (centres undefined),-2.881%
19,O=C1[C@H]2CN(S(=O)(=O)c3cccs3)C[C@H]2CN1CC1CC1,-15.27%
20,CC(Cn1cccn1)NC(=O)Nc1nncs1 (centres undefined),94.45%
21,CCOCCCC(=O)NCC(c1ccccc1)N1CCc2sccc2C1 (centres undefined),0.7933%
